{"source": "PubChem BioAssay (NCI)", "note": "The panel holds about 83,000 compounds, 20% with a hit somewhere; the sample as a whole holds those more often.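 Testing used 96-well plates and a 48-hour single-concentration exposure. Example: -40 means 40% of the starting cells died.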 Activity calls are given as the source filed them. How the source made its calls: active means growth percent below 10; inactive means the rest."}
{"system": "MDA-MB-468 breast", "experiment": "NCI-60 one-dose screen, 48 h (100 = growth as untreated, 0 = no growth, -100 = all killed)", "settings": "10 µM unless noted"}
{"smiles": "O=C1NC2(Nc3ccccc31)C(=O)Nc1c(Cl)cc(Cl)cc12", "note": "(stereo not given)", "growth": "112% (inactive)"}
{"smiles": "C=C1C(=O)O[C@@H]2/C=C(/C)C3=CC(=O)[C@@](C)(C[C@H](OC(=O)/C(C)=C\\C)[C@@H]12)O3", "growth": "-43.6% (active)"}
{"smiles": "C=C1C(=O)O[C@H]2[C@H]1CC/C(COC(=O)/C=C\\C(=O)NCc1ccc(Cn3c(=O)sn(CCCCl)c3=O)cc1)=C\\CC[C@@]1(C)O[C@@H]21", "growth": "40.3% (inactive)"}
{"smiles": "C[C@@H]1N=C(c2ccc3ccccc3c2)Nc2nc3ccccn3c2C1=O", "growth": "50.5% (inactive)"}
{"smiles": "Fc1ccc2[nH]c3c(NCCCN4CCOCC4)ncnc3c2c1", "growth": "73.2% (inactive)"}
{"smiles": "N#Cc1c2ncccc2c2nnc3cc(Cl)c(Cl)cc3n12", "growth": "21.7% (inactive)"}
{"smiles": "O=C(CCC(=O)c1nc2ncccc2[nH]1)NN1C(=O)CSC1c1ccc(Cl)cc1", "note": "(stereo not given)", "growth": "112% (inactive)"}
{"smiles": "N#Cc1nc(-c2ccccc2)oc1N1CC[C@@H](CO)C1", "growth": "95.2% (inactive)"}
{"smiles": "O=C(Cn1cc(CN2C(=O)c3ccccc3S2(=O)=O)nn1)Nc1ccc([N+](=O)[O-])cc1Cl", "growth": "103% (inactive)"}
{"smiles": "C[N+](C)(C)CCOC(OCC[N+](C)(C)C)(c1ccccc1)c1ccccc1", "growth": "128% (inactive)"}
{"smiles": "O=C(O)CC(C(=O)O)/C(=C\\c1ccccc1)c1ccccc1", "note": "(stereo not given)", "growth": "88.1% (inactive)"}
{"smiles": "CN1C(=O)c2cc(Cl)nc3c(NC(=O)c4cccc(Cl)c4)c(Cl)c(NC(=O)c4cccc(Cl)c4)c1c23", "growth": "-19.6% (active)"}
{"smiles": "CCCCn1c(C)nc2ccc(Nc3nc(N4CCN(C)CC4)nc4nc[nH]c34)cc21", "growth": "82.2% (inactive)"}
{"smiles": "NC(N)=NS(=O)(=O)c1ccc(N=Nc2c(N)nn(-c3ccc([N+](=O)[O-])cc3[N+](=O)[O-])c2N)cc1", "growth": "106% (inactive)"}
{"smiles": "C(=N\\Nc1nc(N/N=C/c2ccc3c(c2)OCO3)nc(N2CCCCC2)n1)/c1ccc2c(c1)OCO2", "growth": "81.6% (inactive)"}
{"smiles": "Brc1cnc2[nH]cc(-c3nnc(-c4ccccc4)o3)c2c1", "growth": "60.3% (inactive)"}
{"smiles": "COc1ccc(Nc2nn3c(-c4ccccc4)cc(-c4ccccc4)nc3c2C(N)=O)c(OC)c1", "growth": "43.5% (inactive)"}
{"smiles": "Cc1ccc(Oc2c(/C=N/NC(=O)Cn3c(=O)sc4ccccc43)c(C)nn2-c2ccccc2)cc1", "growth": "41% (inactive)"}
{"smiles": "O=C(/C=C/c1cccc2ccccc12)c1ccc(NC(=O)c2ccccc2CN2C(=O)c3ccccc3C2=O)cc1", "growth": "51.3% (inactive)"}
{"smiles": "Cc1nc2ccc(-n3c(-c4ccc(Cl)cc4)nc4ccccc4c3=O)cc2n1Cc1ccccc1", "growth": "77.6% (inactive)"}
{"smiles": "COc1cc2c3c(c1)nc(C)n3CCC2", "growth": "99.6% (inactive)"}
{"smiles": "C#Cc1nc(C(=O)NCCC(=O)Nc2ccc(NC(=O)c3ccc(/C=C/C(=O)c4nccn4C)cc3)cc2)cs1", "growth": "20.6% (inactive)"}
{"smiles": "COc1cc(Cn2c(-c3ccccc3)cc3c2-c2oncc2CC3)cc(OC)c1OC", "growth": "-20.5% (active)"}
{"smiles": "Cc1cc(C)c(NC(=O)c2sc3nc4c(cc3c2N)C(=O)CCC4)c(C)c1", "growth": "-27.2% (active)"}
{"smiles": "CC1=N[C@@H]2CN(C(=O)OC(C)(C)C)C[C@@H]2n2c1cc1ccccc1c2=O", "growth": "111% (inactive)"}
{"smiles": "CCN1/C(=C/C=C/C=C/c2sc3ccccc3[n+]2CC)Sc2ccccc21", "growth": "-81% (active)"}
{"smiles": "Cn1cc(-c2cc3ncnc(Nc4ccc(NC(=O)Nc5cc(C(C)(C)C)on5)cc4)c3s2)cn1", "growth": "31.7% (inactive)"}
{"smiles": "Cc1ccc(Nc2nc(SC(C)C)nc(-c3ccccc3)c2C#N)cc1", "growth": "96.7% (inactive)"}
{"smiles": "CCCCCCCC/C=C/CCCCCCCC1=NCC[N+]1(CCO)CCO", "growth": "23% (inactive)"}
{"smiles": "CNC(=O)c1cnc(C)nc1-c1cc(C(C)(C)C)c(O)c(C(C)(C)C)c1", "growth": "97.4% (inactive)"}
{"smiles": "CSc1nc(-c2cccs2)c2c(N)[nH]nc2n1", "growth": "117% (inactive)"}
{"smiles": "N#Cc1c(-c2ccccc2)nc2c(c(-c3ccccc3)nn2-c2ccccc2)c1-c1ccc(N2CCOCC2)cc1", "growth": "80.9% (inactive)"}
{"smiles": "COc1cc2c(=O)n(CCCN(C)C)c3c4cc[nH]c4ncc3c2cc1OC", "growth": "81.5% (inactive)"}
{"smiles": "Fc1ccc(-c2ccnc3nc(-c4ccncc4)nn23)cc1", "growth": "111% (inactive)"}
{"smiles": "CC1(O)COCCCCOc2c(CN)cccc2NC(=O)c2nc(cnc2N)-c2ccc(cc2)S(=O)(=O)C(C)(C)C1", "note": "(stereo not given)", "growth": "-35.1% (active)"}
{"smiles": "COc1ccc(/C=C2\\CN(C(=O)CCN3CCC(=NO)CC3)C/C(=C\\c3ccc(OC)cc3)C2=O)cc1", "growth": "-27.5% (active)"}
{"smiles": "C=C(CNCCc1ccc(O)cc1)[C@@H]1CC[C@]2(CO)CC[C@]3(C)[C@H](CC[C@@H]4[C@@]5(C)CCC(NCCO)C(C)(C)[C@@H]5CC[C@]43C)[C@@H]12", "note": "(stereo not given in full)", "growth": "-84.3% (active)"}
{"smiles": "O=C1C(=O)c2c(nc3ccc(Br)cn23)-c2ccccc21", "growth": "-58% (active)"}
{"smiles": "C#Cc1cccc(NC(=O)C2CCCN(C(=O)CCl)C2)c1", "note": "(stereo not given)", "growth": "66.3% [8.25 µM] (inactive)"}
{"smiles": "O=C(Cc1ccc(/C=C/C(=O)c2ncc[nH]2)cc1)Nc1cc(F)c(F)c(F)c1", "growth": "8.95% (active)"}
